Compound activity from PubChem.
PHOSPHO1 block: blocks human PHOSPHO1 phosphatase activity; recombinant PHOSPHO1, absorbance phosphatase assay; inhibition, % at 13.3 µM; hit rate 1.1% among 290,000; AID 1565; in the data active means inhibition above about 60%
Efa HMGR inh: blocks class II HMG-CoA reductase of Enterococcus faecalis; purified E. faecalis HMGR, NADPH absorbance 340 nm kinetic; inhibition, % at 10 µM; hit rate 0.41% among 190,000; AID 1066;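 active means inhibition above a set limit, the median over all tested compounds plus 3 SD, cut at about 9.5% in these data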;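 further: enzyme runs in reverse so mevalonate oxidation gives rising NADPH absorbance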
PABP FP inh: blocks human PABP binding to poly(A) RNA. fluorescence polarization. calls only at 35 µM. hit rate 1% among 290,000;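 further: calls also rest on retests at 20 µM and on dose response follow-up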
Target sequence (P11940 whole entry, looked up): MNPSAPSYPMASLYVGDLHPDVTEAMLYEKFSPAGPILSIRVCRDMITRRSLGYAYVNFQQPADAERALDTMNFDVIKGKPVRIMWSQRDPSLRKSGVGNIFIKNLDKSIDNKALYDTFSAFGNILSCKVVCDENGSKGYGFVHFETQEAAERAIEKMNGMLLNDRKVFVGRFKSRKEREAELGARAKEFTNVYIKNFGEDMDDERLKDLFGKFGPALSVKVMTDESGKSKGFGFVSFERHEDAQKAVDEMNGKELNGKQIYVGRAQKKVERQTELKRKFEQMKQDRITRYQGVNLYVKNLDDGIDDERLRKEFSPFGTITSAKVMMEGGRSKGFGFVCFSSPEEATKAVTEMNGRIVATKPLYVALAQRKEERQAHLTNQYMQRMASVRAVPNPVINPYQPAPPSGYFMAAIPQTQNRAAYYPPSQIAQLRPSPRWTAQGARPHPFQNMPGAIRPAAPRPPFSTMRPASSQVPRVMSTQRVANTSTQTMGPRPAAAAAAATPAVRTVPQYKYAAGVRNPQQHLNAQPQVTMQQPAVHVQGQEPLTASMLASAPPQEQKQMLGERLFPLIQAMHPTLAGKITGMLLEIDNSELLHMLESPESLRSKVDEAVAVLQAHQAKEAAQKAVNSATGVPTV
eIF4H inh: inhibitors of RNA binding by human eIF4H; Q15056; eIF4H fluorescence polarization binding assay; inhibition, % at 35 µM; hit rate 0.94% among 290,000; AID 2012;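 further: calls also rest on retests at 20 µM and on dose response follow-up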
MLLE-PAM2 inh: blocks PAM2 peptide binding to the PABP1 MLLE domain; GST-MLLE / FITC-PAM2 fluorescence polarization; inhibition, % at 20 µM; hit rate 0.36% among 360,000; AID 588489; in the data active means inhibition above about 35%, passing the limit was not always enough
Each line names hits and unclear results; the compound was inactive in the other large screens. Hits are enriched below; roughly 2.4% of the tested compounds scored in any of these assays. Unless noted, how the calls were made is not given here.

Cc1cc(Sc2ncnc(N)c2[N+](=O)[O-])ncn1	MLLE-PAM2 inh 45.9
O=C(NCCCO)c1ccc(CSc2nc3ccccc3[nH]2)cc1	Efa HMGR inh 13.2
O=C(Nc1cccnc1)c1ccc(COc2cc(Cl)ccc2Cl)o1	none
CC(=O)Nc1cccc(OCCCNS(=O)(=O)c2ccc(F)cc2)c1	none (no result: Efa HMGR inh)
O=[N+]([O-])c1ccc(C=Nc2ccccc2)cc1	none (no result: PHOSPHO1 block, Efa HMGR inh, PABP FP inh, eIF4H inh)
CCN(CC)CCN(C)C(=O)CCc1nnc(-c2ccc(C)s2)o1	PHOSPHO1 block 60
COc1ccccc1S(=O)(=O)Nc1cc(C)nn1-c1ccc(C)cc1	none (no result: Efa HMGR inh)
CCC(NS(=O)(=O)c1ccc2c(c1)Cc1cc(S(=O)(=O)NC(CC)C(=O)O)ccc1-2)C(=O)O (configuration not stated)	none (no result: Efa HMGR inh)
Cc1ccc2nc3c(c(N)c2c1)CCN3C	none (no result: Efa HMGR inh)
O=C(O)CSc1cc(C(=O)c2cc(F)ccc2O)cn2c(=O)c3c(-c4ccccc4)csc3nc12	eIF4H inh 50 (no result: Efa HMGR inh)
CCOC(=O)C1(CC2CC2)CCN(Cc2ccc(OC)cc2F)CC1	eIF4H inh 89
CCSc1nnc(NC(=O)CSc2sc3c(O)cc(=O)[nH]c3c2C#N)s1	PABP FP inh active, eIF4H inh 91 (no result: Efa HMGR inh)
CC1(C(=O)NC(=S)NNC(=O)c2ccncc2)CCCCC1	none
CC(C)(O)C#Cc1ccc(C(=O)NCc2ccccc2F)cc1	none
COC(=O)Oc1nsnc1N1CCOCC1	PHOSPHO1 block 92
O=C(CSc1nnc(CNC(=O)c2ccco2)o1)Nc1ccc(Br)cc1	none (no result: Efa HMGR inh)
CC(C)CC(NC(=O)OC(C)(C)C)C(=O)NCc1ccccc1 (configuration not stated)	none
CCOC(=O)CSc1nc2cc(C(=O)OC)ccc2c(=O)n1CCN1CCOCC1	PHOSPHO1 block 70
O=C(NC1CCS(=O)(=O)C1)/C(=C/c1ccc(Cl)cc1)NC(=O)c1ccccc1 (configuration not stated)	PHOSPHO1 block 180.6
CC(=O)N1c2ccc(S(=O)(=O)NCCC(=O)Nc3ccc(C)c(Cl)c3)cc2CC1C (configuration not stated)	none (no result: Efa HMGR inh)
C1CSC2(N1)C1CC3CC2CC(C1)C31NCCS1 (configuration not stated)	PHOSPHO1 block 61
CCN(CC)CCCNC(=O)c1cc(Cl)c(NC(=O)C2=C(C)OCCS2)cc1OC	PABP FP inh active, eIF4H inh 92.6 (no result: Efa HMGR inh)
COc1cccc(Nc2nc(-c3sc(NC(=O)CC(C)C)nc3C)cs2)c1	PHOSPHO1 block 104
CN(C)CCCNCCCNC(=O)c1ccco1	PABP FP inh active, eIF4H inh 33
CCCCN1C(=O)C2(NNc3ccccc3O2)c2ccccc21 (configuration not stated)	PHOSPHO1 block 73
CC1(OC(=O)CCc2ccccc2)C(=O)C=C2C=C(c3ccc(C#N)cc3)N(C(CO)CO)C=C2C1=O (configuration not stated)	none (no result: Efa HMGR inh)
C=C(C)C(=O)Nc1cccc(C2=NOC3(C2)C[C@H](C(N)=O)N(C(=O)c2ccccc2)C3)c1 (some centres not stated)	PABP FP inh active, eIF4H inh 91 (no result: Efa HMGR inh)
O=C(c1ccc(NC(=O)C(c2ccccc2)c2ccccc2)cc1)c1ccc(C(=O)O)c(C(=O)O)c1	PABP FP inh active, eIF4H inh 78.3 (no result: Efa HMGR inh)
c1cncc(-c2nc3cc(Cc4ccc5oc(-c6cccnc6)nc5c4)ccc3o2)c1	none (no result: Efa HMGR inh, MLLE-PAM2 inh)
CNc1ccc(Br)cc(C(=O)/C=C/c2cccc(OC)c2OC)c1=O	none
Cc1ccc(OC(=O)COc2ccccc2C)c(-n2nc3ccccc3n2)c1	MLLE-PAM2 inh 53.4
COCCn1c(SCC(=O)NCC2CCCO2)nc2c(c1=O)SCC2 (configuration not stated)	MLLE-PAM2 inh 126 (no result: Efa HMGR inh)
Cc1cc(C(=O)CSc2nc(N)cc(N)n2)c(C)n1C1CC1	eIF4H inh 81
O=C(CN1C(=O)CC(c2ccccc2)S(=O)(=O)c2ccccc21)N1CCOCC1 (configuration not stated)	none (no result: MLLE-PAM2 inh)
O=C(CSc1nnc(CNC(=O)c2ccccc2F)o1)Nc1ccc2c(c1)OCCO2	MLLE-PAM2 inh 47
NC(=O)C1CCN(CC(=O)NC2CCCc3ccccc32)CC1 (configuration not stated)	none
O=c1c2ccccc2nnn1CSc1ccc2ccccc2n1	none
CCOC(=O)c1sc2nc3c(SCCC#N)cc(C(=O)c4cc(F)ccc4O)cn3c(=O)c2c1C	none
Fc1ccccc1NC(=S)Nc1cccc2cnccc12	eIF4H inh 58, MLLE-PAM2 inh 37
Cc1ccc2c(c1)NC(c1cccs1)C1=C(CC(C)(C)CC1=O)N2 (configuration not stated)	PABP FP inh active, eIF4H inh 86
O=C(NNC(=S)NC(=O)C12CC3CC(CC(C3)C1)C2)c1ccncc1	PHOSPHO1 block 65.8
CC1C(=O)N(Cc2cn(Cc3ccco3)nn2)CCS(=O)(=O)N1Cc1ccc(-c2ccc(Cl)cc2)cc1 (configuration not stated)	none (no result: PHOSPHO1 block, Efa HMGR inh, PABP FP inh, eIF4H inh)
CCC(=NCc1ccccc1)C1=C(O)C(C(=O)OC)C(C)(C)CC1=O (configuration not stated)	none
O=C(CNC(=O)c1ccc(Br)cc1)OCc1cc([N+](=O)[O-])cc2c1OCOC2	PHOSPHO1 block 68
Cc1cc(=O)oc2cc(NC(=O)Cc3ccccc3[N+](=O)[O-])ccc12	none (no result: Efa HMGR inh)
Cc1ccc(C)c(NC(=O)COC(=O)c2ccc3c(c2)OCO3)c1	PABP FP inh active, eIF4H inh 14.0
CC(C)(C)c1ccc(C(=O)NC2CCS(=O)(=O)C2)cc1 (configuration not stated)	none (no result: Efa HMGR inh)
O=C(CSc1nc2ccccc2n1CC(=O)N1CCOCC1)N1CCCC1	none
Cc1cc(C)c(C(=O)CC(=O)c2ccccc2Cl)c(O)c1	none (no result: Efa HMGR inh)
CCOC(=O)[C@H]1[C@H]2COc3ccc(Br)cc3[C@@H]2N2C(=O)c3ccc(Cl)cc3NC(=O)[C@@]12C	none (no result: PHOSPHO1 block, Efa HMGR inh, PABP FP inh, eIF4H inh)
CCc1nc2ccc(C(=O)N3CCN(C)CC3)cn2c1N(C)CCC(C)C	none (no result: PHOSPHO1 block, Efa HMGR inh, PABP FP inh, eIF4H inh)
Nc1c(/C=C2/C=CC(=O)C(O)=C2)c(=O)nc2sc(CC(=O)N3CCOCC3)nn12	none (no result: PHOSPHO1 block, Efa HMGR inh, PABP FP inh, eIF4H inh)
CCCN(CC(=O)Nc1ccccc1C)C(=O)COc1c(C)cccc1C	none (no result: PHOSPHO1 block, Efa HMGR inh, PABP FP inh, eIF4H inh)
CC(NC(=O)c1ccccc1)C(=O)NC1=NCCS1 (configuration not stated)	none
O=C(Cc1cccc(C(F)(F)F)c1)Nc1cc(S(=O)(=O)N2CCOCC2)ccc1N1CCCC1	none (no result: PHOSPHO1 block, Efa HMGR inh, PABP FP inh, eIF4H inh)
Nc1c(/C=C2/C=CC(=O)C(O)=C2)c(=O)nc2sc(CC(=O)N3CCCC3)nn12	PABP FP inh active, eIF4H inh 55.2 (no result: Efa HMGR inh)
COc1ccc(CCNC(=S)Nc2ccc(S(=O)(=O)Nc3ncccn3)cc2)cc1OC	PHOSPHO1 block 67 (no result: Efa HMGR inh)
COc1ccc(CC(=S)N2CCOCC2)cc1OC	none
COc1ccc(S(=O)(=O)N(C(=O)C(C)C)c2ccc3oc(=O)sc3c2)cc1	PHOSPHO1 block 97, MLLE-PAM2 inh 38
CCOc1ccc(OCCCC(=O)NCCc2ccc(OC)cc2)cc1	none (no result: Efa HMGR inh)
Nc1cccc2cnccc12	eIF4H inh 88
CCn1c(SCC(=O)OC(C)C)nnc1-c1ccccc1OC	none
O=C(CCNC(=O)c1ccccc1)Nc1ccc(Cl)c(S(=O)(=O)N2CCCCC2)c1	none (no result: PHOSPHO1 block, Efa HMGR inh, PABP FP inh, eIF4H inh)
CCOC(=O)c1oc2ccc(CNC3CCCCC3)c(Cl)c2c1C	none
